High-throughput results from PubChem BioAssay.
TGFb inhibitor: TGF-b pathway inhibition | HepG2 CAGA-GFP TGF-b/SMAD3 reporter, GFP fluorescence, 18 h; TGF-beta stimulated, 500 pg/mL final | Potency, µM (titrated, usually from 46.1 µM), inactives show at the highest dose activity, negative = inhibition, usual class: inhibitors | 410,000 compounds, 1.2% hits | AID 588855; also: % is scaled to controls: 0 for no effect and ±100 for the full control effect; nearly all actives have a fitted effect of over 65% in size
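Cell-based qHTS in HEPG2 carrying a CAGA-GFP Smad reporter; compounds added before 500 pg/mL final TGF-beta, 18 h incubation at 37 degrees C, GFP fluorescence quantified per cell by imaging cytometry.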
ATXN viability: cell viability loss in ATXN counter-screen. 400,000 compounds, 0.49% hits. Potency, µM (series often up to 56.7 µM), actives largely listed as cytotoxic. AID 651635. S2 cells (HEK-293 line with an ATXN2-luciferase reporter) viability, CellTiter-Fluor protease fluorescence, 24 h; also: nearly all actives have a fitted effect of over 40% in size
KB-3-1 tox: KB-3-1 parental cell cytotoxicity; KB-3-1 viability, CellTiter-Glo ATP luminescence, 72 h; Potency, µM (highest dose often 46.1 µM), usual class: cytotoxic; 400,000 compounds, 1.4% hits; also: % is scaled to controls: 0 for no effect and ±100 for the full control effect; nearly all actives have a fitted effect of over 60% in size
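KB-3-1 cells, DMEM (no phenol red) + 10% FBS; compound by pin transfer, 72 h, 37 °C. Readout: CellTiter-Glo luminescence after 10 min. Data normalized, curve-fitted.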
KB-V1 MDR tox: kills drug-selected multidrug resistant KB-V1 cells. AID 1347076. 400,000 compounds, 3.4% hits. Potency, µM (series often up to 46.1 µM), actives largely listed as cytotoxic. KB-V1 MDR cells viability, CellTiter-Glo, 72 h; also: % is scaled to controls: 0 for no effect and ±100 for the full control effect; nearly all actives have a fitted effect of over 60% in size
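Following 72 h at 37 degrees C with compound, KB-V1 cell viability was read by CellTiter-Glo luminescence, medium being phenol-red-free DMEM plus 10% FBS; concentration-response parameters came from normalized, curve-fitted qHTS data.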
ATXN2 expr inh: reduces ATXN2 reporter expression in HEK-293 cells; Potency, µM (highest dose often 57 µM), inactives show top-dose activity change, negative = inhibition, usual class: inhibitors; 360,000 compounds, 0.72% hits; HEK-293 ATXN2-luciferase reporter, luminescence, 24 h; AID 1745845; also: % is scaled to controls: 0 for no effect and ±100 for the full control effect; nearly all actives have a fitted effect of over 55% in size
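ATXN2-luciferase reporter cells (luciferase flanked by upstream and downstream ATXN2 gene portions) were treated 24 h at 37 °C with compounds at up to 57 uM. SteadyGlo luminescence gave expression; GF-AFC fluorescence gave viability.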
HepG2 tox: HepG2 cytotoxicity, counter-screen for TGF-b inhibitors. HepG2 CAGA-GFP viability, ATP luminescence, 18 h. Potency, µM (titrated, usually from 46.1 µM), without a hit: top-dose activity change, negative = cytotoxicity, actives largely listed as cytotoxic. 410,000 compounds, 0.76% hits. AID 588856
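CellTiter-Glo luminescence gave cytotoxicity after 18 hours at 37 degrees C. The cells were HepG2 CAGA-GFP in 1% FBS DMEM, stimulated with 500 pg/mL TGF-beta after compound addition. %Activity was normalised to no-cell wells (complete cell-killing) and DMSO (no toxicity), and curves were fitted and classified.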
* hit, by the source's call; i = inactive; ? = inconclusive; . = no result shown; [ ] = another dose, or the depositor's remark. Only some compounds are listed: those with a hit (about 5.9% of all), similar ones and a draw of the others. Calls follow the shape of the dose curve; as a rule, active = well fitted curve in the direction sought with a large enough effect; inconclusive = small, poorly fitted or top-dose-only effect, or another doubt; inactive = no such curve, though single readings can be large; an effect the other way counts as inactive or inconclusive. Potency is read from the fitted curve at half-maximal effect.

SMILES	TGFb inhibitor	ATXN viability	KB-3-1 tox	KB-V1 MDR tox	ATXN2 expr inh	HepG2 tox
O=C(c1ccc(C(F)(F)F)cc1)C1CCCN(Cc2ccc(CO)o2)C1 (stereo unspecified)	-12%	i	i	18µM*	.	-19%
O=C1CN=C(c2ccccc2Cl)c2cc(Cl)ccc2N1Cc1cccc(Cl)c1	-3%	?	?	15µM*	?	-11%
CC(Cc1ccccc1)NCCCCl (stereo unspecified)	.	i	.	.	-8%	.
Cc1cccc(N2CCN(C(=O)CCCCn3c(=O)[nH]c4ccsc4c3=O)CC2)c1C	?	?	i	i	?	-19%
C=CCn1c(O)c(C(C)=Nc2ccc(N(CC)CC)cc2)c(=O)[nH]c1=O	7%	?	5.8µM*	12µM*	-4%	-1%
CCC(=NCc1ccc2c(c1)OCO2)c1c(O)n(C)c(=O)n(C)c1=O	6%	i	15µM*	i	-25%	-27%
CCCCCN1C(=O)c2ccccc2[C@@]2(C(=O)OCC)Cc3cc(OC)ccc3[C@@H]12	.	13µM*	5.8µM*	?	?	.
O=C(Nc1ccc(Br)cc1)c1ccc(F)c(S(=O)(=O)N2CCCc3ccccc32)c1	?	.	.	.	.	-20%
Cc1nc2nc(SCC(=O)N3CCC4(CC3)OCCO4)nn2c(C)c1Cc1ccccc1	-14%	i	?	26µM*	1%	-3%
CCO/N=C(\CC)C1=C(O)CC(c2c(C)cc(C)cc2C)CC1=O (stereo unspecified)	.	?	.	.	36%[116 µM]	.
C[C@@H](N)C(=O)c1ccccc1	.	i	.	.	.	.
COc1ccc(-c2coc3c(C(=O)Nc4cc(OC)c(OC)c(OC)c4)cccc23)c(C)c1	0%	?	?	13µM*	?	-17%
O=C(O)COc1ccc(Cl)cc1Cl	4%	i	i	i	-11%	0%
CCOC(=O)c1c(NC(=O)C(c2ccccc2)c2ccccc2)sc2c1C1CCN2CC1	?	i	?	23µM*	?	-4%
Cc1cccn2c(=O)c3cc(C(=O)N4CCC5(CC4)OCCO5)n(C)c3nc12	?	i	3.3µM*	3.7µM*	-9%	-22%
COC(=O)C12OCC34C(CC5C(C)=C(O)C(=O)CC5(C)C3C(O)C1O)OC(=O)C(OC(=O)/C=C(\C)C(C)C)C24 (stereo unspecified)	-22%	?	0.18µM*	3.3µM*	-63%	14%
CCOC(=O)[C@]12Cc3c(cc(OC)c(OC)c3OC)[C@H]1N(C)C(=O)c1cc(OC)ccc12	.	.	2.9µM*	3.7µM*	11µM*	.
CC(=O)NC1CCSC1=O (stereo unspecified)	.	i	.	.	7%	.
CCC(=NCCN1CCCCC1)c1c(O)n(C)c(=O)n(C)c1=O	12%	i	i	i	-2%	-1%
Cc1cc(C)n2nc(SCC(=O)N3CCC4(CC3)OCCO4)nc2n1	-12%	i	i	i	6%	-2%
COc1cccc(N2CCN(Cc3cccc(Cl)c3)CC2)c1	1%	?	i	i	-12%	-12%
COc1ccc(CCNC(=O)c2ccc3c(c2)N=C(C)c2cc(C)ccc2S3)cc1OC	?	?	i	i	?	-30%
CC[C@H]1C(=O)OC[C@H]1Cc1cncn1C	.	i	.	.	.	.
CCOc1ccc(N=Cc2c(O)n(-c3cc(C)cc(C)c3)c(=O)[nH]c2=O)cc1	1%	i	?	i	5%	-11%
CCCCCn1c(N)c(C(=O)NCCN2CCOCC2)c2nc3ccccc3nc21	?	i	?	?	-32%	-72%
SMILES	TGFb inhibitor	ATXN viability	KB-3-1 tox	KB-V1 MDR tox	ATXN2 expr inh	HepG2 tox
Cc1ccc2c(c1)C1CN(C)CCC1N2 (stereo unspecified)	.	i	.	.	-1%[25.6 µM]	.
C[C@@H]1CC[C@@]2(OC1)O[C@H]1C[C@H]3[C@@H]4CC=C5C[C@@H](O[C@@H]6O[C@H](CO)[C@@H](O[C@@H]7O[C@@H](C)[C@H](O)[C@@H](O)[C@@H]7O)[C@H](O)[C@@H]6O[C@@H]6O[C@@H](C)[C@H](O)[C@@H](O)[C@@H]6O)CC[C@]5(C)[C@@H]4CC[C@]3(C)[C@@H]1[C@H]2C	.	.	.	.	12µM*	.
CCCCn1c(O)c(C(CC)=NCc2cc(OC)cc(OC)c2)c(=O)[nH]c1=O	-23%	i	i	3.7µM*	-18%	-17%
Cn1c(=O)oc2cc(S(=O)(=O)N3CCC(C(=O)N4CCN(c5ccccc5)CC4)CC3)ccc21	4%	i	?	i	5%	-2%
O=C(NN=Cc1ccc(N(CCCl)CCCl)cc1Cl)c1cccnc1	5µM*	?	i	i	?	-56%
Cc1nc2c(-c3ccccc3)c(C)nn2c(C)c1CCC(=O)N1CCC2(CC1)OCCO2	-14%	i	i	13µM*	-7%	-24%
CC(=O)O[C@@]12CO[C@@H]1C[C@H](O)[C@@]1(C)C(=O)[C@H](O)C3=C(C)[C@@H](O)C[C@@](O)([C@@H](OC(=O)c4ccccc4)C12)C3(C)C (stereo partly specified)	-8%	i	12µM*	i	-5%	-1%
COc1ccc(CN2CCN(Cc3ccccc3)CC2)c(OC)c1	-5%	i	i	23µM*	-12%	-12%
NCC(=O)c1ccc(Cl)c(Cl)c1	?	.	?	i	.	-46%
COc1ccc(-c2nc3ccccc3c(=O)n2-c2cccnc2)cc1	-11%	i	i	13µM*	-4%	5%
COc1ccccc1NC(=O)Cn1c(=O)n(-c2cccc(Cl)c2)c(=O)c2sc3ccccc3c21	0%	i	i	i	-2%	3%
CNCC(O)c1ccc(OC(=O)C(C)(C)C)c(OC(=O)C(C)(C)C)c1 (stereo unspecified)	-2%	i	i	i	-2%	-32%
COc1ccc(S(=O)(=O)N2Cc3ccccc3-n3nncc3C2)cc1	2%	i	i	i	-8%	7%
CCCCn1c(-c2nonc2NC(=O)c2ccccc2Cl)nc2ccccc21	-9%	?	3.3µM*	?	.	-1%
CCC(=Nc1ccc(OC)cc1OC)c1c(O)n(C)c(=O)n(C)c1=O	-8%	i	?	?	-14%	-18%
